# Assay results published in PubChem BioAssay AID1159580 (chemical genetic matrix, 2015).
# “And” between values parts separate entries of the source, which are not always exact repeats. Equal values may be shown once. Among all 5,500 compounds or so, about 2,000 (36%) were called active. Inconclusive results (about 18%) are left out. The list shows a part of the results. A number with no mark means an inactive call. Rule as the data show it: active = normalized growth mostly below about 0.91 (no sharp cut-off); inconclusive = no clear call, values can overlap the other calls; inactive = mostly above about 0.92.
# Assay: chemical genetic growth profiling, strain panel (AID 1159580);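 also: tested at 20 µM; growth read once vehicle control cultures reached saturation at 30 °C; 1 = growth at the plate median or of vehicle wells; lower values mean less growth of the strain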
# Details: growth OD
smiles,measurement,setting,value
OCCN1CCN(CCCN2c3ccccc3Sc3ccc(C(F)(F)F)cc32)CC1,normalized growth,"S. cerevisiae deletion strains, locus YJR075W, strain HOC1, active compounds read low",0.939 and 0.985
same,normalized growth,"S. cerevisiae deletion strains, locus YKL009W, strain mrt4, active compounds read low",0.926
same,normalized growth,"S. cerevisiae deletion strains, locus YKL068W, active compounds read low",0.987
same,normalized growth,"S. cerevisiae deletion strains, locus YKL085W, strain MDH1 (second series), active compounds read low",0.981
same,normalized growth,"S. cerevisiae deletion strains, locus YKL085W, strain MDH1, active compounds read low",0.981
same,normalized growth,"S. cerevisiae deletion strains, locus YKL160W, strain elf1, active compounds read low",0.907
same,normalized growth,"S. cerevisiae deletion strains, locus YKL190W, strain CNB1, active compounds read low",0.975
same,normalized growth,"S. cerevisiae deletion strains, locus YKR001C, strain vps1, active compounds read low",0.864 (active)
same,normalized growth,"S. cerevisiae deletion strains, locus YKR026C, strain gcn3, active compounds read low",0.998
same,normalized growth,"S. cerevisiae deletion strains, locus YKR091W, strain srl3, active compounds read low",0.976
same,normalized growth,"S. cerevisiae deletion strains, locus YLL001W, strain dnm1, active compounds read low",0.983
same,normalized growth,"S. cerevisiae deletion strains, locus YLL026W, active compounds read low",0.968
same,normalized growth,"S. cerevisiae deletion strains, locus YLL041C, strain sdh2, active compounds read low",0.968
same,normalized growth,"S. cerevisiae deletion strains, locus YLR027C, strain aat2, active compounds read low",0.951
same,normalized growth,"S. cerevisiae deletion strains, locus YLR039C, strain RIC1, active compounds read low",1.48 [resistant] (active)
same,normalized growth,"S. cerevisiae deletion strains, locus YLR058C, strain SHM2, active compounds read low",0.976
same,normalized growth,"S. cerevisiae deletion strains, locus YLR102C, strain apc9, active compounds read low",0.995
same,normalized growth,"S. cerevisiae deletion strains, locus YLR221C, strain rsa3, active compounds read low",0.975
same,normalized growth,"S. cerevisiae deletion strains, locus YLR258W, strain gsy2, active compounds read low",0.949
same,normalized growth,"S. cerevisiae deletion strains, locus YLR262C, strain YPT6 (second series), active compounds read low",1.04
same,normalized growth,"S. cerevisiae deletion strains, locus YLR262C, strain YPT6, active compounds read low",1.41 [resistant] (active)
same,normalized growth,"S. cerevisiae deletion strains, locus YLR268W, strain sec22, active compounds read low",0.901
same,normalized growth,"S. cerevisiae deletion strains, locus YLR320W, strain mms22, active compounds read low",0.999
same,normalized growth,"S. cerevisiae deletion strains, locus YLR330W, strain CHS5, active compounds read low",1.03
same,normalized growth,"S. cerevisiae deletion strains, locus YLR342W, strain FKS1 (second series), active compounds read low",0.723 (active)
same,normalized growth,"S. cerevisiae deletion strains, locus YLR342W, strain FKS1, active compounds read low",0.807 (active)
same,normalized growth,"S. cerevisiae deletion strains, locus YLR357W, strain rsc2, active compounds read low",0.984
same,normalized growth,"S. cerevisiae deletion strains, locus YLR370C, strain arc18, active compounds read low",0.952
same,normalized growth,"S. cerevisiae deletion strains, locus YLR371W, strain rom2, active compounds read low",0.983
same,normalized growth,"S. cerevisiae deletion strains, locus YLR384C, strain iki3, active compounds read low",0.981
same,normalized growth,"S. cerevisiae deletion strains, locus YLR418C, strain cdc73, active compounds read low",0.76 (active)
same,normalized growth,"S. cerevisiae deletion strains, locus YML016C, strain PPZ1, active compounds read low",0.994
same,normalized growth,"S. cerevisiae deletion strains, locus YML032C, strain rad52, active compounds read low",0.926
same,normalized growth,"S. cerevisiae deletion strains, locus YML120C, strain ndi1, active compounds read low",0.995
same,normalized growth,"S. cerevisiae deletion strains, locus YML124C, strain tub3, active compounds read low",1
same,normalized growth,"S. cerevisiae deletion strains, locus YMR058W, strain fet3, active compounds read low",0.884 (active)
same,normalized growth,"S. cerevisiae deletion strains, locus YMR078C, strain ctf18, active compounds read low",0.986
same,normalized growth,"S. cerevisiae deletion strains, locus YMR125W, strain sto1, active compounds read low",0.957
same,normalized growth,"S. cerevisiae deletion strains, locus YMR129W, active compounds read low",0.978
same,normalized growth,"S. cerevisiae deletion strains, locus YMR205C, strain PFK2, active compounds read low",0.992
same,normalized growth,"S. cerevisiae deletion strains, locus YMR223W, strain ubp8, active compounds read low",0.963
same,normalized growth,"S. cerevisiae deletion strains, locus YMR231W, strain pep5, active compounds read low",0.0843 (active)
same,normalized growth,"S. cerevisiae deletion strains, locus YMR263W, strain SAP30, active compounds read low",0.933 and 0.994
same,normalized growth,"S. cerevisiae deletion strains, locus YMR307W, strain GAS1, active compounds read low",0.852 and 1.02
same,normalized growth,"S. cerevisiae deletion strains, locus YNL067W, strain RPL9B, active compounds read low",0.921
same,normalized growth,"S. cerevisiae deletion strains, locus YNL071W, strain lat1, active compounds read low",0.988
same,normalized growth,"S. cerevisiae deletion strains, locus YNL128W, strain TEP1, active compounds read low",0.944
same,normalized growth,"S. cerevisiae deletion strains, locus YNL153C, strain GIM3, active compounds read low",0.919 and 0.859
same,normalized growth,"S. cerevisiae deletion strains, locus YNL175C, strain NOP13, active compounds read low",1.01
same,normalized growth,"S. cerevisiae deletion strains, locus YNL197C, strain WHI3, active compounds read low",1.01
same,normalized growth,"S. cerevisiae deletion strains, locus YNL209W, strain ssb2, active compounds read low",0.952
same,normalized growth,"S. cerevisiae deletion strains, locus YNL224C, strain SQS1, active compounds read low",1.02
same,normalized growth,"S. cerevisiae deletion strains, locus YNL233W, strain BNI4, active compounds read low",0.909
same,normalized growth,"S. cerevisiae deletion strains, locus YNL248C, strain rpa49, active compounds read low",0.901
same,normalized growth,"S. cerevisiae deletion strains, locus YNL250W, strain rad50, active compounds read low",0.989
same,normalized growth,"S. cerevisiae deletion strains, locus YNL271C, strain bni1, active compounds read low",0.986
same,normalized growth,"S. cerevisiae deletion strains, locus YNL298W, strain CLA4, active compounds read low",0.963
same,normalized growth,"S. cerevisiae deletion strains, locus YNL307C, strain MCK1, active compounds read low",0.98
same,normalized growth,"S. cerevisiae deletion strains, locus YNL322C, strain KRE1 (second series), active compounds read low",0.968
same,normalized growth,"S. cerevisiae deletion strains, locus YNL322C, strain KRE1, active compounds read low",0.995
same,normalized growth,"S. cerevisiae deletion strains, locus YNR049C, strain mso1, active compounds read low",0.984
same,normalized growth,"S. cerevisiae deletion strains, locus YNR052C, strain pop2, active compounds read low",0.938
same,normalized growth,"S. cerevisiae deletion strains, locus YOL006C, strain TOP1, active compounds read low",0.629
same,normalized growth,"S. cerevisiae deletion strains, locus YOL012C, strain htz1",1.6
same,normalized growth,"S. cerevisiae deletion strains, locus YOL147C, strain pex11, active compounds read low",0.986
same,normalized growth,"S. cerevisiae deletion strains, locus YOR001W, strain rrp6, active compounds read low",0.943
same,normalized growth,"S. cerevisiae deletion strains, locus YOR061W, strain CKA2, active compounds read low",0.987
same,normalized growth,"S. cerevisiae deletion strains, locus YOR069W, strain VPS5, active compounds read low",0.986
same,normalized growth,"S. cerevisiae deletion strains, locus YOR070C, strain gyp1, active compounds read low",0.938
same,normalized growth,"S. cerevisiae deletion strains, locus YOR080W, strain dia2, active compounds read low",0.989
same,normalized growth,"S. cerevisiae deletion strains, locus YOR083W, strain WHI5 (second series), active compounds read low",0.886
same,normalized growth,"S. cerevisiae deletion strains, locus YOR083W, strain WHI5, active compounds read low",0.855 (active)
same,normalized growth,"S. cerevisiae deletion strains, locus YOR106W, strain vam3, active compounds read low",0.644 (active)
same,normalized growth,"S. cerevisiae deletion strains, locus YOR136W, strain idh2, active compounds read low",0.978
same,normalized growth,"S. cerevisiae deletion strains, locus YOR144C, strain elg1, active compounds read low",0.999
same,normalized growth,"S. cerevisiae deletion strains, locus YOR184W, strain ser1, active compounds read low",0.99
same,normalized growth,"S. cerevisiae deletion strains, locus YOR265W, strain rbl2, active compounds read low",0.986
same,normalized growth,"S. cerevisiae deletion strains, locus YOR270C, strain vph1, active compounds read low",0.788
same,normalized growth,"S. cerevisiae deletion strains, locus YOR290C, strain snf2, active compounds read low",0.911
same,normalized growth,"S. cerevisiae deletion strains, locus YOR316C, strain cot1, active compounds read low",0.991
same,normalized growth,"S. cerevisiae deletion strains, locus YPL051W, strain arl3, active compounds read low",0.874 (active)
same,normalized growth,"S. cerevisiae deletion strains, locus YPL055C, strain LGE1, active compounds read low",0.902 and 0.943
same,normalized growth,"S. cerevisiae deletion strains, locus YPL078C, strain atp4, active compounds read low",0.941
same,normalized growth,"S. cerevisiae deletion strains, locus YPL106C, strain sse1, active compounds read low",0.988
same,normalized growth,"S. cerevisiae deletion strains, locus YPL240C, strain hsp82, active compounds read low",0.984
same,normalized growth,"S. cerevisiae deletion strains, locus YPL241C, strain CIN2, active compounds read low",0.997
same,normalized growth,"S. cerevisiae deletion strains, locus YPR119W, strain clb2, active compounds read low",0.988
same,normalized growth,"S. cerevisiae deletion strains, locus YPR141C, strain kar3, active compounds read low",0.985
same,normalized growth,"S. cerevisiae deletion strains, locus YPR163C, strain tif3, active compounds read low",0.89 (active)
same,normalized growth,"S. cerevisiae deletion strains, locus YPR167C, strain met16, active compounds read low",0.984
same,normalized growth,"S. cerevisiae deletion strains, strain wtn01, active compounds read low",0.887 (active)
same,normalized growth,"S. cerevisiae strains, strain wild type, active compounds read low",0.949
